Measured values as given in article PMC5540273 (PLoS ONE, 2017).

test system: MARK2; conditions: concentration: 1 μM, replicates: in singlicate; n = 1
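Note: KINOMEscan kinase panel screen.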

In order of falling “%Inh” value:
1. CN1c2ccc(-c3ccc(C(=O)NCCO)cc3)cc2-c2[nH]ncc2S1(=O)=O  24%
2. Cc1ccc(O)cc1Nc1cc(C(F)(F)F)nc2ccc(-c3ccncc3)cc12 [GW630823]  9%
3. CS(=O)(=O)CCNCc1nc(-c2ccc3ncnc(Nc4ccc(OCc5cccc(F)c5)c(Cl)c4)c3c2)cs1.Cl [GW583340]  0%
4. Nc1nc(-c2ccc3c(N)n[nH]c3c2)cc(N2CCC[C@@H](C(=O)Nc3ccccc3)C2)n1.O=C(O)C(F)(F)F.O=C(O)C(F)(F)F [GSK2288359]  0%
5. Oc1ccc2ncnc(Nc3ccc(OCc4ccccc4)cc3)c2c1 [GI262866]  0%
6. Nc1nc(-c2ccccn2)c(-c2ccnc3ccccc23)s1 [GW548057]  0%
7. FC(F)(F)c1ccc(-c2cc(-c3c[nH]nc3-c3ccccn3)ccn2)cc1 [GW599550]  0%
8. Cn1cc(-c2ccc3c(c2)CCN3C(=O)Cc2cccc(C(F)(F)F)c2)c2c(N)ncnc21 [GSK2606414]  0%
9. NC(=O)c1sc(-n2cnc3ccccc32)cc1OCc1ccccc1F [GSK1024306]  0%
